High-throughput results from PubChem.
Rows were chosen to be rich in hits. Some 12% of all compounds tested hit in one or more screens of this group.
AmpC inh detg – inhibitors of E. coli AmpC beta-lactamase with detergent; AmpC hydrolysis of nitrocefin, absorbance 480 nm, 0.01% Triton; Potency, µM (doses to about 114 µM), for inactives: top-dose activity change, negative = inhibition, hits mostly inhibitors; hit rate 0.041% among 370,000;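 further: 0% = no-compound wells and -100% = no-enzyme wells; nearly all actives have a fitted effect of over 25% in size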
Target sequence (P00811 whole entry, looked up): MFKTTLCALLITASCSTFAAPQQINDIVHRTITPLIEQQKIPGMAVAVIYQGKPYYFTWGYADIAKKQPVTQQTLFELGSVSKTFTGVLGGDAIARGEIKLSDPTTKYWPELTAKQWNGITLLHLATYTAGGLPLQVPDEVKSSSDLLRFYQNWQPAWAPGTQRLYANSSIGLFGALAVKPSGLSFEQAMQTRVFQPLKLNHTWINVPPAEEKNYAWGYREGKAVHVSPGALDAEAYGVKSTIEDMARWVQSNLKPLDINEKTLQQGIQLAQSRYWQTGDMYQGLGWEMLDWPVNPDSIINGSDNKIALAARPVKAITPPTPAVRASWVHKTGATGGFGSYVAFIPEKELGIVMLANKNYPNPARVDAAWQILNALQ
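AmpC (5.3 nM in the dispensed reagent) in 20 mM phosphate pH 7.0 with 0.01% (detergent screen) or 0.0001% Triton X-100 was preincubated with compounds for 15 min at room temperature. Nitrocefin was then added from an 800 uM solution, and hydrolysis was followed at 480 nm.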
Pf growth 48h – P. falciparum growth inhibition at 48 hours (one generation) | P. falciparum luciferase growth in erythrocytes, 48 h | Potency, µM (doses to about 28.7 µM), inactives show at the top dose activity change, negative = inhibition, most hits filed as inhibitors | hit rate 5.9% among 310,000; further: on the % scale 0 is the no-effect control and ±100 the full control effect
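Cell-based growth assay: transgenic P. falciparum expressing firefly luciferase, cultured in red cells within RPMI 1640 containing 0.5% w/v Albumax, 24 mM bicarbonate and gentamycin. A drop in luciferase activity indicates inhibition.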
AmpC inh no detg – AmpC beta-lactamase inhibition without detergent. P00811. AmpC nitrocefin hydrolysis, absorbance 480 nm, 0.0001% Triton. Potency, µM (series often up to 57.1 µM), inactives show at the highest dose activity change, negative = inhibition, most hits filed as inhibitors. hit rate 0.52% among 330,000. AID 485341;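 further: plate controls were no compound for no effect and no enzyme for full effect; nearly all actives have a fitted effect of over 20% in size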
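AmpC (5.3 nM in the dispensed reagent) in 20 mM phosphate pH 7.0 with 0.01% (detergent screen) or 0.0001% Triton X-100 was preincubated with compounds for 15 min at room temperature. Nitrocefin was then added from an 800 uM solution, and hydrolysis was followed at 480 nm.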
Pf growth 96h – P. falciparum growth inhibition at 96 hour, primary screen for plastid delayed-death inhibitors | P. falciparum luciferase reporter growth, 96 h | Potency, µM (titrated, usually from 28.7 µM), without a hit: at the top dose activity change, negative = inhibition, hits mostly inhibitors | hit rate 6.9% among 320,000 | AID 504834; further: on the % scale 0 is the no-effect control and ±100 the full control effect
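Delayed-death screen, second-generation endpoint: infected erythrocytes, 2% hematocrit, 0.05% parasitemia final; 96 hours at 37 C, 5% CO2; luciferase detection reagent; luminescence decrease equals reduced growth.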
SARS PLP yeast – SARS-CoV PLP inhibition in yeast | S. cerevisiae expressing SARS-CoV PLpro, growth rescue | Potency, µM (doses to about 32.9 µM), for inactives: top-dose activity, positive = growth rescue, hits mostly activators | hit rate 0.19% among 330,000 | AID 485353; calls by dose curve; further: 0% is about no effect; nearly all actives have a fitted effect of over 55% in size
Sm TGR inh – blocks Schistosoma mansoni thioredoxin glutathione reductase; purified TGR, DTNB reduction, TNB absorbance 405 nm; Potency, µM (top dose mostly 114 µM), without a hit: at the top dose activity change, negative = inhibition, most hits filed as inhibitors; hit rate 3% among 360,000; further: on the % scale 0 is the no-effect control and ±100 the full control effect; nearly all actives have a fitted effect of over 60% in size
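TGR 20 nM + NADPH 100 uM (dispensed conc.), cpd preinc 15 min RT; start with NADPH (500 uM addition) then DTNB (15 mM addition). Kinetic TNB absorbance, 405 nm filter. Four-parameter Hill fit across titration.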
An asterisk follows results filed as active; ? = inconclusive; / = no result shown. Unless noted, the call rests on the fitted dose curve; in most records, active means well fitted curve in the direction sought with a large enough effect; inconclusive means small, poorly fitted or top-dose-only effect, or another doubt; inactive means no such curve, though single readings can be large; an effect the other way counts as inactive or inconclusive. Potency means the concentration at half of the fitted maximal effect.

SMILES | AmpC inh detg | Pf growth 48h | AmpC inh no detg | Pf growth 96h | SARS PLP yeast | Sm TGR inh
CN(C)c1ccc(S(=O)(=O)N2CCCCC2)cc1NC(=O)CCNC(=O)c1ccc(Cl)cc1 | ? | -11% | 26% | ? | -2% | 0%
CN1Cc2c(N3CCOCC3)nc3sc(C(=O)c4ccc(Br)cc4)c(N)c3c2CC1(C)C | 3% | 4.1µM* | 164% | 9.3µM* | -3% | 6%
O=C(c1ccc(CNS(=O)(=O)c2ccccc2)cc1)N1CCC2(CC1)OCCO2 | 0% | 55% | 8% | 8.3µM* | 4% | 40µM*
CCOC(=O)N1CCN(C(=O)CC(=O)Nc2ccc3nc4n(c(=O)c3c2)CCCCC4)CC1 | ? | 5.9µM* | 59% | 7% | -3% | -5%
CCOC(=O)c1ccc(Oc2nc(NC)nc(SC)n2)cc1 | -6% | 3.7µM* | -22% | / | -9% | -18%
Cc1ccc(Cl)cc1N1CCN(C(=O)c2cccn2-c2nnc(N3CCCCC3)s2)CC1 | -1% | / | / | / | / | 9%
CCCn1c(C(C)Nc2nc(C)cs2)nc2cc(Cl)c(Cl)cc21 (stereo unspecified) | -7% | -11% | 19% | 30% | ? | -19%
CC[C@H]1OC(=O)[C@H](C)C(=O)[C@H](C)[C@@H](OC2O[C@H](C)C[C@H](N(C)C)[C@@H]2O)[C@@](C)(OC)C[C@@H](C)C(=O)[C@@H](C)C2N(CCCCn3cnc(-c4cccnc4)c3)C(=O)O[C@@]21C (stereo partly specified) | / | ? | / | 13µM* | / | /
Fc1ccc(Nc2ncnc3onc(-c4ccc(Cl)cc4)c23)cc1Cl | 1% | / | / | / | / | 5%
COc1ccccc1C(CNC(=O)CNC(=O)c1ccccc1Cl)N1CCCC1 (stereo unspecified) | -3% | -14% | -12% | -29% | -9% | -22%
COc1cc(C(C[N+](=O)[O-])c2c(C)cc3ccccn23)ccc1O (stereo unspecified) | -6% | ? | 11% | ? | -7% | 18µM*
COc1cc2c(cc1OC)CN(c1nc(-c3cccnc3)nc3ccccc13)CC2 | 6% | ? | 108% | 12µM* | -20% | ?
CCCn1c(C(C)Nc2nc(-c3ccc(Cl)c([N+](=O)[O-])c3)cs2)nc2ccccc21 (stereo unspecified) | ? | 13µM* | -55% | 5.9µM* | -13% | -2%
O=C(C[n+]1cccc(CNC(=O)c2ccc(OC(F)F)cc2)c1)Nc1ccc(SC(F)F)cc1 | -2% | 1.7µM* | 44% | 0.17µM* | -1% | -17%
CCc1ccc(-c2ccc3nnc(SCC(=O)Nc4cccc(C(C)=O)c4)n3n2)cc1 | 0% | / | / | / | / | 0%
O=C(Nc1ccc(Cl)c(Cl)c1)N(Cc1c[nH]c2ccccc12)C1CCCCC1 | -5% | / | / | / | / | -4%
COc1cc(C(=O)OCC(=O)c2ccccc2)cc2c1OCCO2 | -1% | -9% | -6% | 34% | 4% | -7%
NC(N)=N/N=C/c1cn(-c2ccccc2)nc1-c1cccs1 | -5% | 2.6µM* | -8% | 0.52µM* | 1% | 1%
CC(=O)Nc1ccc(NS(=O)(=O)c2c(C)nc3sccn3c2=O)cc1 | 4% | / | / | / | / | -2%
COC(=O)c1ccc(NC(=O)CCN2CCN(CCC(=O)Nc3ccc(C(=O)OC)cc3)CC2)cc1 | -11% | -20% | -6% | ? | 3% | -5%
Cc1ccc(C2=NN(CC(=O)NCCCN(CC(C)C)CC(C)C)C(=O)CC2)cc1 | -3% | / | / | / | / | 6%
Cc1ccc(NCc2cccn2-c2nnc(N3CCC(C(=O)NCc4ccc(F)cc4)CC3)s2)cc1 | 4% | / | / | / | / | -20%
Cc1cccc(-c2noc(-c3ccc4c(c3)OCO4)n2)c1 | 2% | 14% | 4% | -20% | -1% | 0%
COc1cccc(C(=O)Nc2nc3nc(C)c(Cc4ccccc4)c(=O)n3[nH]2)c1 | 15% | / | / | / | / | 1%
Cc1ccc(C(=O)c2cn(Cc3ccc(F)cc3)c3nc(C)ccc3c2=O)cc1 | 1% | / | / | / | / | -4%
SMILES | AmpC inh detg | Pf growth 48h | AmpC inh no detg | Pf growth 96h | SARS PLP yeast | Sm TGR inh
Cc1ccc2sc(N(CCCN(C)C)C(=O)c3ccc(S(=O)(=O)N(C)Cc4ccccc4)cc3)nc2c1C | 0% | 10µM* | 196% | 12µM* | -14% | -3%
COCCn1c(C)cc(O)c(C(c2ccc(C)cc2)N2CCCCC2)c1=O (stereo unspecified) | 15% | / | / | / | / | 8.9µM*
CCOC(=O)c1cc(NC(=O)c2ccc(C)cc2)c(=O)n2c1oc1ccc(Cl)cc12 | 22% | / | / | / | / | -1%
CCOCCn1c(=NC(=O)CSCC(=O)Nc2cc(C)on2)sc2cc(OC)ccc21 | 3% | 5.2µM* | -15% | 5.2µM* | 18% | -6%
Cc1[nH]c2ccc(C(=O)NCCCN3CCN(C)CC3)cc2c1C | -11% | -14% | 2% | 12µM* | 25% | -2%
NC(=S)NNC(=O)Nc1ccc(Cl)c(Cl)c1 | -9% | 34% | -23% | 22% | 9% | -2%
O=C(Cc1ccc(F)cc1)N1CCOCC1 | -12% | 10% | -7% | 0% | 6% | 11%
CCCn1c(C(C)Nc2nc(-c3cc(Cl)c(N)c(Cl)c3)cs2)nc2cc(Cl)c(N3CCCCC3)cc21 (stereo unspecified) | -5% | ? | -31% | 7.4µM* | 2% | -2%
Cn1c(C(=O)NCCCN2CCCCCC2)cc2c(=O)n(C)c3ccccc3c21 | ? | 3.3µM* | 11µM* | ? | -3% | ?
COc1ccccc1C1CC(c2c(-c3ccccc3)c3cc(Cl)ccc3[nH]c2=O)=NN1S(C)(=O)=O (stereo unspecified) | 0% | 12µM* | 35% | ? | 4% | -27%
C[C@H](NC(=O)c1nc[nH]c1C(=O)N[C@@H](CCCCNC(=O)OC(C)(C)C)C(=O)OC(C)(C)C)C(=O)OCc1ccccc1 | 10% | ? | 108% | 17% | 11% | 4%
Cc1cc(NC(=O)c2cc(-c3cccc(Cl)c3)on2)nn1Cc1ccc(Cl)cc1 | 16% | / | / | / | / | 1%
Cc1ccc(OC(=O)Nc2ccccc2)cc1 | -7% | 10µM* | -6% | 68% | -1% | -3%
NC(=S)N/N=C/c1cccc(/C=N/NC(N)=S)c1 | -7% | 63% | -36% | 0% | 0% | -6%
